Shown are actives, neighbours in structure and some others; about 13% of the full set was active somewhere.
USP17 block: blocks human USP17 ubiquitin-rhodamine cleavage. A8MUK1. purified USP17, Ub-rhodamine cleavage fluorescence, 3 h. inhibition, % at 50 µM. 47,000 tested, 6.5% active. AID 1645855
USP8 inh: human USP8 deubiquitinase inhibition; P40818; purified USP8, Ub-rhodamine cleavage fluorescence, 30 min; inhibition, % at 20 µM; 47,000 tested, 4.2% active; AID 1645853
USP28 inh: inhibitors of human USP28 deubiquitinase | inhibition, % at 25 µM | AID 1645857 | purified USP28, Ub-rhodamine cleavage fluorescence, 30 min | 47,000 tested, 3% active
Target sequence (Q96RU2 whole entry, looked up): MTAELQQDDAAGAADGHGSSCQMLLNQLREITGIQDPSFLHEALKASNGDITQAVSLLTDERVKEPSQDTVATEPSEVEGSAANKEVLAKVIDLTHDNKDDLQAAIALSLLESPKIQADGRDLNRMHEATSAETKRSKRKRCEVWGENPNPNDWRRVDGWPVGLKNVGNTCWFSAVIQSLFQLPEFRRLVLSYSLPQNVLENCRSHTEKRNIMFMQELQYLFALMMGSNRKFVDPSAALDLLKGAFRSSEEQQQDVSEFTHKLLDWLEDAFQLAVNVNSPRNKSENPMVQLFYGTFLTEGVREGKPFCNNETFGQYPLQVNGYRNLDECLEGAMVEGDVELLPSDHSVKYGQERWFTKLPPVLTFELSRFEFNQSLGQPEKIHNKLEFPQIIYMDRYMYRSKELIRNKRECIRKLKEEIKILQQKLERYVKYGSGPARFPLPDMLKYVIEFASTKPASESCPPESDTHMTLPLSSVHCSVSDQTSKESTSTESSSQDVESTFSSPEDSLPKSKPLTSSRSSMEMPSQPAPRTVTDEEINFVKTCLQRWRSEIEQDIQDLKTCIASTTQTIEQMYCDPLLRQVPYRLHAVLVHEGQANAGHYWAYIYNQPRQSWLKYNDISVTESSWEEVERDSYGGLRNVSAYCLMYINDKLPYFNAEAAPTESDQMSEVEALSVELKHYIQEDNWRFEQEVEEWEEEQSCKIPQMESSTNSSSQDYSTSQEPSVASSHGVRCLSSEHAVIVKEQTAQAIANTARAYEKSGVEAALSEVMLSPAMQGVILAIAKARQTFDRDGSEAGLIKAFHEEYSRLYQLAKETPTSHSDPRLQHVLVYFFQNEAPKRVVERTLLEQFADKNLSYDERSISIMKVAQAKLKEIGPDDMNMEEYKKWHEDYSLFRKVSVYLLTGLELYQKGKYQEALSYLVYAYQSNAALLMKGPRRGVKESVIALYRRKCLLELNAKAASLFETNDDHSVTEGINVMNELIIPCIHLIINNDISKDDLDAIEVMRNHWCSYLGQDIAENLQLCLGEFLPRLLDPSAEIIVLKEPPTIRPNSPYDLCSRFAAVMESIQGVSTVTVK
USP30 block: inhibitors of human USP30 deubiquitinase. AID 1645860. Q70CQ3. 47,000 tested, 5.3% active. purified USP30, Ub-rhodamine cleavage fluorescence. inhibition, % at 25 µM
Active calls of the source: *; i = inactive; . = not tested or not shown. Cut-off read from the data, not from the text of the source: active = inhibition above about 30%; inactive = the rest.

SMILES | USP17 block | USP8 inh | USP28 inh | USP30 block
COc1ccc(CC(=O)Nc2cnc3ccc(C(=O)NCc4ccncc4)cn3c2=O)cc1 | 30* | -11 | 2 | -14
O=C(CCc1nnc2n(Cc3ccccc3Cl)c(=O)c3ccccc3n12)NCc1ccccc1 | 18 | 47* | 5 | -3
Cc1ccc(-c2nnc(NC(=O)c3ccco3)o2)cc1C | -6 | 4 | 49* | 15
O=C1CC(c2ccccc2)n2nc(NC(=O)c3ccccc3)nc2N1 (configuration not stated) | 5 | 7 | 10 | 11
NS(=O)(=O)c1ccc(NC(=O)Cn2cnc3cc([N+](=O)[O-])ccc3c2=O)cc1 | 59* | 55* | 41* | 20
O=C1CC(C(=O)N(Cc2cccc3ccccc23)c2ccccn2)CN1Cc1ccccc1 (configuration not stated) | 20 | -75 | 1 | -48
O=C(Nc1ccc2c(c1)OCCO2)c1cccc(N2C(=O)CCS2(=O)=O)c1 | 6 | -3 | 23 | 14
Cc1ccc(C(=O)N2c3ncnn3C(c3ccccc3)CC2c2ccccc2)cc1 (configuration not stated) | 15 | 21 | 13 | 32*
COc1ccccc1-c1nc(C#N)c(N2CCN(C(=O)c3ccccc3)CC2)o1 | 24 | 9 | 15 | 47*
CCc1ccccc1-n1c(=O)[nH]c2c(c1=O)C(C)(C)Cc1ccccc1-2 | -11 | 1 | -17 | -2
O=c1[nH]c(=O)c2c(-c3ccc(-c4ccccc4)cc3)ccnc2[nH]1 | 17 | 76* | -4 | 45*
Cc1ccc2[nH]c(=O)c(CN(CC3COCCO3)S(=O)(=O)c3ccc(F)cc3)cc2c1 (configuration not stated) | 76* | 35* | -4 | 11
CC(NC(=O)Cc1cccc(F)c1)C(=O)Nc1nc2ccccc2[nH]1 (configuration not stated) | -1 | 8 | 9 | 12
O=C(NCC1CCCO1)c1cc(-c2ccn(CC3CC3)n2)n2ccccc12 (configuration not stated) | -104 | -32 | -121 | i
CCCn1c(=O)n(CC(=O)c2ccc(Cl)cc2)c2c(C(N)=O)nc(-c3ccco3)nc21 | 38* | -10 | -36 | -183
O=C(N[C@H](CO)Cc1ccccc1)c1nc(-c2ccc3cc[nH]c3c2)no1 | 9 | 3 | 15 | -1
Cc1ccc(S(=O)(=O)N2CCCCC2)cc1NC(=O)Cc1cccc(F)c1 | -9 | 2 | 60* | -4
COc1ccc(OC)c(NC(=O)CN2CCC(c3nc4ccccc4[nH]3)CC2)c1 | -14 | -2 | -5 | -36
COc1ccc(OC)c(S(=O)(=O)Nc2cccc(-c3nc4cccnc4s3)c2)c1 | -11 | 17 | 9 | -44
Cc1ccc(OCC(=O)Nc2cc(NC(=O)c3ccco3)ccc2C)cc1C | 60* | -26 | 45* | 66*
Cc1ccc(-n2nnnc2-c2cnc3cc(Cl)ccc3c2N)cc1 | 15 | 44* | 7 | 27
O=C(Cn1ccc2ccc(N3CCOCC3)nc21)NCc1cccc(F)c1 | -159 | -250 | -240 | i
CC(C)(C)c1ccc(Cn2nnc3c(=O)[nH]c(C4CCN(S(=O)(=O)c5ccc(S(=O)(=O)NC6CCCC6)cc5)CC4)nc32)cc1 | 16 | -176 | 0 | 26
Cc1ccc(-n2cc(C(=O)O)c(=O)cc2C)c(C)c1 | 0 | 1 | 0 | -6
COc1ccc(CNC(=O)c2ccccc2N2C(=O)N3CCc4c([nH]c5ccc(OC)cc45)[C@@]3(C)C2=O)cc1 | 45* | 14 | 6 | 18
SMILES | USP17 block | USP8 inh | USP28 inh | USP30 block
COc1cccc(NC(=O)c2cc(-c3cccs3)on2)c1 | 39* | 3 | 32* | 34*
O=C(O)Cn1cc(C(=O)C2CC2)c2ccccc21 | 3 | 0 | -10 | -14
CC(C)OCCCn1c(=O)c2ccccc2n2c(CCC(=O)NCc3ccc4c(c3)OCO4)nnc12 | 29 | 17 | 19 | 40*
COc1ccc(OC)c2c(C)cc(N3CC(C)CC(C)C3)nc12 (configuration not stated) | 96* | 98* | 54* | 43*
Cc1cc(C)cc(C(=O)N2CCC(Oc3ccc(C(=O)N(C)C)cn3)CC2)c1 | 1 | 0 | 44* | 0
Cc1ccc(-c2cc(C(=O)NCc3ccncc3)[nH]n2)c(O)c1C | 12 | 3 | . | .
COc1ccc(CCNc2cc3n(c(=O)n2)CCc2cc(OC)c(OC)cc2-3)cc1OC | -12 | -28 | -20 | -46
CC(C)(NC(=O)OCc1ccccc1)C(=O)N1CCC2(CCCNC2)CC1 | -7 | -42 | -1 | -5
Cc1ccc(-n2ccnc(NC(=O)c3ccccn3)c2=O)cc1C | . | -153 | -12 | -11
Cc1ccc(NC(=O)CCc2nnc3c(=O)n(-c4ccc(C)c(C)c4)ccn23)cc1 | 8 | 3 | 5 | 8
O=S(=O)(Nc1ccc(N2CCCCC2)cc1)c1cccc(F)c1 | -12 | 6 | -6 | -28
Cc1ccc(S(=O)(=O)Nc2ccccc2C(=O)Nc2nc3ccc(Br)cc3s2)cc1 | 97* | 95* | 77* | 75*
O=C(NCCc1ccccc1)c1nc(N2CCOCC2)c2ccccc2n1 | -12 | -9 | -2 | 0
Cc1ccc2c(c1)OCC(=O)N2Cc1nc(-c2ccc(F)cc2)no1 | -36 | 13 | -12 | -48
O=C(c1ccc(OCC2CCN(C(=O)c3ccccc3)CC2)cc1)N1CCOCC1 | -2 | -2 | -4 | 5
O=C(Cn1cncc(-c2nc(-c3ccccc3)cs2)c1=O)N1CCCC1 | 6 | 3 | -1 | -3
CC(OC(=O)c1ccc(N2CCCC2=O)cc1)C(=O)Nc1ccc2c(c1)OCO2 (configuration not stated) | 15 | 56* | -5 | -32
COc1cc(O)c2c(c1)COC(=O)c1c(O)cc(C)cc1O2 | 5 | -6 | 13 | 9
CCOC(=O)C1CCCN(C(=O)C(=O)c2cn(CC(=O)N3CCCCC3)c3ccccc23)C1 (configuration not stated) | 34* | 80* | 8 | 0
Cc1ccccc1NC(=O)CN1C(=O)CC(c2ccccc2)S(=O)(=O)c2ccccc21 (configuration not stated) | 23 | -2 | 14 | 6
O=c1ncn(Cc2ccc3c(c2)OCO3)cc1-c1ncc(C(F)(F)F)cc1Cl | 51* | 11 | 3 | 46*
O=C(NC1CC1)c1ccc(-c2ccc(N3CCCCC3)nc2)cc1 | 48* | 8 | 3 | 16
CCc1ccc(NC(=O)CSc2ncnc3nc[nH]c23)cc1 | -3 | 0 | 12 | 15
Cc1ccn2cc(-c3ccc(NC(=O)C(C)Oc4ccccc4)cc3)nc2n1 (configuration not stated) | -6 | 40* | -6 | -1
CCCCCCCCCC1CC(=O)NCC(=O)NC(C(C)C)C(=O)NC(CC(C)C)C(=O)NC(C)C(=O)NC(C(C)C)C(=O)O1 (configuration not stated) | 3 | 2 | 7 | 0
COc1ccc(NC(=O)CN2C(=O)CC(c3ccccc3)S(=O)(=O)c3ccccc32)cc1 (configuration not stated) | 31* | 16 | 14 | 24

Assay outcomes from PubChem.
